# Legend:
# Assay in all cases: yeast three-hybrid, YBZ-1, SC-Leu-His + 0.5 mM 3-AT, 4 days
# Details in all cases: tags: N-Gal4 AD-HA kept; label: inside an RPR1-promoter hybrid RNA with tandem MS2 sites; ssRNA
# PUM1 PUF domain R7-LTV = PUM1 PUF domain R7-LTV (Homo sapiens, UniProt Q14671 828-1176, S1079L;N1080T;E1083V)
# Outline: (§1)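 Matching RNA elements and Pumilio-1 PUF domain libraries, randomized at the three base-contacting residues of every repeat, were co-expressed from a centromeric plasmid in strain YBZ-1 (LexA–MS2 coat fusion, HIS3 reporter). The repeat regions were PCR-amplified and Illumina-sequenced from cells grown four days on SC-Leu (input) or SC-Leu-His + 0.5 mM 3-AT (selection). The interaction score is the log change in variant frequency from input to selection. It is computed in log2, with a pseudocount of 1 for absent variants.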
# PUM1 PUF domain R2-SWR = PUM1 PUF domain R2-SWR (Homo sapiens, UniProt Q14671 828-1176, N899S;Y900W;Q903R)
# Chain of PUM1 PUF domain R2-SWR (Q14671 828-1176 N899S/Y900W/Q903R): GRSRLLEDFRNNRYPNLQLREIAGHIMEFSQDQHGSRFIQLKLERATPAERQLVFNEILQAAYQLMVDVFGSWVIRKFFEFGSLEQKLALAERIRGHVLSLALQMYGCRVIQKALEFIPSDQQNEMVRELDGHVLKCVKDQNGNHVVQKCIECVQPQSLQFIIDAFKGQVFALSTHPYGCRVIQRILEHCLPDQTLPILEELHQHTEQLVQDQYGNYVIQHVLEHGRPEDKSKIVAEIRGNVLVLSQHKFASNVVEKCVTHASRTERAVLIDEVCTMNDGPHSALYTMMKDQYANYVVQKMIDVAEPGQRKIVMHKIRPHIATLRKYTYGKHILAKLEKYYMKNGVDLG
# Outline: as §1
# PUM1 PUF domain R5-NGS = PUM1 PUF domain R5-NGS (Homo sapiens, UniProt Q14671 828-1176, C1007N;R1008G;Q1011S)
# Chain of PUM1 PUF domain R5-NGS (Q14671 828-1176 C1007N/R1008G/Q1011S): as the sequence (Q14671 828-1176 N899S/Y900W/Q903R) above, with S72N, W73Y, R76Q, C180N, R181G, Q184S counted along it
# Outline: as §1
# PUM1 PUF domain R5-KAC = PUM1 PUF domain R5-KAC (Homo sapiens, UniProt Q14671 828-1176, C1007K;R1008A;Q1011C)
# Chain of PUM1 PUF domain R5-KAC (Q14671 828-1176 C1007K/R1008A/Q1011C): as the sequence (Q14671 828-1176 N899S/Y900W/Q903R) above, with S72N, W73Y, R76Q, C180K, R181A, Q184C counted along it
# Outline: as §1
# PUM1 PUF domain R1-KRS = PUM1 PUF domain R1-KRS (Homo sapiens, UniProt Q14671 828-1176, S863K;Q867S)
# Chain of PUM1 PUF domain R1-KRS (Q14671 828-1176 S863K/Q867S): as the sequence (Q14671 828-1176 N899S/Y900W/Q903R) above, with S36K, Q40S, S72N, W73Y, R76Q counted along it
# Outline: as §1
# PUM1 PUF domain R1-KCR = PUM1 PUF domain R1-KCR (Homo sapiens, UniProt Q14671 828-1176, S863K;R864C;Q867R)
# Chain of PUM1 PUF domain R1-KCR (Q14671 828-1176 S863K/R864C/Q867R): as the sequence (Q14671 828-1176 N899S/Y900W/Q903R) above, with S36K, R37C, Q40R, S72N, W73Y, R76Q counted along it
# Outline: as §1
# Chain of PUM1 PUF domain R7-LTV (Q14671 828-1176 S1079L/N1080T/E1083V): as the sequence (Q14671 828-1176 N899S/Y900W/Q903R) above, with S72N, W73Y, R76Q, S252L, N253T, E256V counted along it
sequence,measurement,setting,value
GGCUAGAACUAGUGGAUCCCCCGGCGCCCGGCGGCUCGAGCCCGGGUAAGUUUAAAUAGUCUGCAUGCCGCCGGGCGCCAUGCCUGCAGGUCGACUCUAGAAAACAUG,binding signal,PUM1 PUF domain R7-LTV,4.94 log2 enrichment (interaction score)
GGCUAGAACUAGUGGAUCCCCCGGCGCCCGGCGGCUCGAGCCCGGGUAAGUGUAAACAGUCUGCAUGCCGCCGGGCGCCAUGCCUGCAGGUCGACUCUAGAAAACAUG,binding signal,PUM1 PUF domain R2-SWR,4.79 log2 enrichment (interaction score)
GGCUAGAACUAGUGGAUCCCCCGGCGCCCGGCGGCUCGAGCCCGGGUAAGUGUUAAUAGUCUGCAUGCCGCCGGGCGCCAUGCCUGCAGGUCGACUCUAGAAAACAUG,binding signal,PUM1 PUF domain R5-NGS,4.12 log2 enrichment (interaction score)
same,binding signal,PUM1 PUF domain R5-KAC,3.67 log2 enrichment (interaction score)
GGCUAGAACUAGUGGAUCCCCCGGCGCCCGGCGGCUCGAGCCCGGGUAAGUGUAAAUCGUCUGCAUGCCGCCGGGCGCCAUGCCUGCAGGUCGACUCUAGAAAACAUG,binding signal,PUM1 PUF domain R1-KRS,5.16 log2 enrichment (interaction score)
same,binding signal,PUM1 PUF domain R1-KCR,7.51 log2 enrichment (interaction score)
